Assay results published in the supplement of paper PMC12494721.
Structures can show the parent of a compound that is named as a salt.

Key:
Details in all cases: 20 µM; incubation time: 27 h, anaerobic, 37 °C;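 for the amine columns active = adjusted P below 0.05 in both replicates with a change the same way and a mean fold change under 0.8 or over 1.25; inactive = the rest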
[1] = tested on: Clostridium sporogenes DSM 1664; assay: growth (OD595) fold change vs plate DMSO controls (fold change (ratio)); higher = more growth
Summary of the method: (§1)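 After 27 h at 37 °C under anaerobic conditions, 96-well cultures in mGAM were shaken and read at 595 nm. The readings were blank-subtracted, corrected for compound background using 20 µM compound solutions in water, and converted to OD with a calibration factor of 5. Growth is defined as the fold change over the median of DMSO controls on each plate. Fold changes above 1.5 were set to NA, and each value is the mean of 2 biological replicates.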

Escherichia coli IAI1 [2] = assay: as above
Summary of the method: as §1

[3] = tested on: Klebsiella aerogenes DSM 30053; assay: as above
Summary of the method: as §1

[4] = tested on: Ruminococcus gnavus DSM 108212; assay: as above
Summary of the method: as §1

[5] = tested on: Klebsiella aerogenes DSM 30053; assay: fold change of Histamine concentration vs plate DMSO controls (fold change (ratio)); higher = more amine produced, active = hit call of the paper (significant change in both replicates, either direction)
Summary of the method: (§2)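 Anaerobic mGAM cultures of four gut bacterial strains were grown at 37 °C for 27 h in 80 µL wells, starting at OD 0.1 before 1:1 dilution. Compounds were at 20 µM final (sweeteners 50 µM). Whole cultures were extracted with cold acetonitrile/methanol containing 0.1% formic acid and centrifuged. Amines were quantified by LC–triple-quadrupole MS (dynamic MRM) against external calibration curves and drift-corrected within batch. Each value is the fold change versus plate DMSO controls, averaged over 2 biological replicates.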

[6] = tested on: Clostridium sporogenes DSM 1664; assay: fold change of Tryptamine concentration vs plate DMSO controls (fold change (ratio)); higher = more amine produced, active = hit call of the paper (significant change in both replicates, either direction)
Summary of the method: as §2

[7] = tested on: Ruminococcus gnavus DSM 108212; assay: as above
Summary of the method: as §2

Escherichia coli IAI1 [8] = assay: fold change of Putrescine concentration vs plate DMSO controls (fold change (ratio)); higher = more amine produced, active = hit call of the paper (significant change in both replicates, either direction)
Summary of the method: as §2

[9] = tested on: Klebsiella aerogenes DSM 30053; assay: as above
Summary of the method: as §2

Escherichia coli IAI1 [10] = assay: fold change of Cadaverine concentration vs plate DMSO controls (fold change (ratio)); higher = more amine produced, active = hit call of the paper (significant change in both replicates, either direction)
Summary of the method: as §2

[11] = tested on: Klebsiella aerogenes DSM 30053; assay: as above
Summary of the method: as §2

[12] = tested on: Ruminococcus gnavus DSM 108212; assay: fold change of 2-Phenylethylamine concentration vs plate DMSO controls (fold change (ratio)); higher = more amine produced, active = hit call of the paper (significant change in both replicates, either direction)
Summary of the method: as §2

Row | Structure (SMILES) | growth [1] | growth (Escherichia coli IAI1 [2]) | growth [3] | growth [4] | fold change of Histamine concentration [5] | fold change of Tryptamine concentration [6] | fold change of Tryptamine concentration [7] | fold change of Putrescine concentration (Escherichia coli IAI1 [8]) | fold change of Putrescine concentration [9] | fold change of Cadaverine concentration (Escherichia coli IAI1 [10]) | fold change of Cadaverine concentration [11] | fold change of 2-Phenylethylamine concentration [12]
1 | CCN(C)C(=O)Oc1cccc([C@H](C)N(C)C)c1 [Rivastigmine] | 0.985 | 1.03 | 1.02 | 1.05 | 0.987 (inactive) | 1.18 (inactive) | 1.13 (inactive) | 0.958 (inactive) | 0.993 (inactive) | 0.937 (inactive) | 1.03 (inactive) | 1.18 (inactive)
2 | CCOC(=O)c1cncn1[C@H](C)c1ccccc1 [Etomidate] |  | 1.22 | 0.988 | 0.931 | 0.992 (inactive) |  | 1.06 (inactive) | 0.985 (inactive) | 1.07 (inactive) | 0.973 (inactive) | 1.07 (inactive) | 1.19 (inactive)
3 | CN/C(=N\[N+](=O)[O-])NCc1cnc(Cl)s1 | 0.943 | 0.968 | 0.989 | 0.944 | 1.01 (inactive) | 0.953 (inactive) | 0.989 (inactive) | 0.98 (inactive) | 1 (inactive) | 1.07 (inactive) | 0.994 (inactive) | 1 (inactive)
4 | O=C(O[C@H]1C[N+]2(CCCOc3ccccc3)CCC1CC2)C(O)(c1cccs1)c1cccs1 [Aclidinium bromide] | 1.12 | 1.08 | 1.03 | 1.14 | 1.05 (inactive) | 1.01 (inactive) | 0.985 (inactive) | 1.08 (inactive) | 1 (inactive) | 0.982 (inactive) | 1 (inactive) | 0.963 (inactive)
5 | O=C1CC[C@@]2(O)[C@H]3Cc4ccc(O)c5c4[C@@]2(CCN3CC2CC2)[C@H]1O5 [Naltrexone hydrochloride dihydrate] |  | 0.661 | 0.69 | 0.579 | 1.03 (inactive) |  | 0.934 (inactive) | 1.02 (inactive) | 1.01 (inactive) | 0.995 (inactive) | 0.992 (inactive) | 0.896 (inactive)
6 | CC(C)(C)NCC(O)c1ccccc1Cl (configuration not stated) [Tulobuterol hydrochloride] | 1.21 | 1.07 | 1 | 0.927 | 1.04 (inactive) | 1.08 (inactive) | 0.664 (inactive) | 1.07 (inactive) | 1.01 (inactive) | 0.968 (inactive) | 0.99 (inactive) | 0.653 (inactive)
7 | CC(C)CC(C)c1sccc1NC(=O)c1cn(C)nc1C(F)(F)F (configuration not stated) | 1.03 | 1.05 | 1.01 | 0.961 | 0.988 (inactive) | 0.935 (inactive) | 1.03 (inactive) | 1.05 (inactive) | 1.01 (inactive) | 1 (inactive) | 0.991 (inactive) | 1.03 (inactive)
8 | COc1ccc(CCN2CCC(Nc3nc4ccccc4n3Cc3ccc(F)cc3)CC2)cc1 [Astemizole] | 1.26 | 1.02 | 1.01 |  | 0.968 (inactive) | 1.02 (inactive) | 0.838 (inactive) | 1.01 (inactive) | 0.988 (inactive) | 1.05 (inactive) | 0.994 (inactive) | 0.796 (inactive)
9 | CO/N=C(/C(=O)OC)c1ccccc1CO/N=C(\C)c1cccc(C(F)(F)F)c1 | 0.917 | 1.01 | 0.98 | 1.1 | 1.02 (inactive) | 0.956 (inactive) | 0.991 (inactive) | 0.982 (inactive) | 0.987 (inactive) | 0.95 (inactive) | 1.02 (inactive) | 0.951 (inactive)
10 | CC(=O)OC1CN2CCC1CC2 (configuration not stated) [Aceclidine hydrochloride] | 1.15 | 1.09 | 1.01 | 1.13 | 0.864 (inactive) | 1.02 (inactive) | 1.03 (inactive) | 1.02 (inactive) | 0.959 (inactive) | 0.951 (inactive) | 1.02 (inactive) | 1.01 (inactive)
11 | CC1(C)C(C=C(Cl)Cl)C1C(=O)OC(C#N)c1cccc(Oc2ccccc2)c1 (mixture of isomers) | 1.13 | 1.01 | 0.982 | 1.04 | 1.02 (inactive) | 0.975 (inactive) | 1.02 (inactive) | 0.971 (inactive) | 1.02 (inactive) | 0.994 (inactive) | 1.01 (inactive) | 1 (inactive)
12 | CC(C)(C)c1ccc(CSc2cnn(C(C)(C)C)c(=O)c2Cl)cc1 | 0.838 | 0.995 | 1.01 | 1.13 | 1 (inactive) | 1.02 (inactive) | 0.997 (inactive) | 0.97 (inactive) | 1.01 (inactive) | 1.04 (inactive) | 1 (inactive) | 0.948 (inactive)
13 | CCCC[N+]1(C)[C@@H]2C[C@@H](OC(=O)[C@H](CO)c3ccccc3)C[C@H]1[C@@H]1O[C@@H]12 (some centres not stated) [N-Butylscopolammonium bromide] | 0.954 | 1.22 | 0.974 | 1.06 | 1.03 (inactive) | 0.921 (inactive) | 0.946 (inactive) | 1.27 (inactive) | 1.01 (inactive) | 0.975 (inactive) | 0.99 (inactive) | 0.913 (inactive)
14 | COP(N)(=O)SC (configuration not stated) | 1.17 | 1.07 | 1.12 | 1.01 | 0.935 (inactive) | 0.998 (inactive) | 1.05 (inactive) | 1.05 (inactive) | 1.01 (inactive) | 0.966 (inactive) | 1.02 (inactive) | 1.06 (inactive)
15 | OC(c1ccccc1)(c1ccccc1)C1CCNCC1 [Azacyclonol] | 1.09 | 1.01 | 1.01 | 1.1 | 1.06 (inactive) | 1.02 (inactive) | 1.07 (inactive) | 1.02 (inactive) | 1.01 (inactive) | 0.849 (inactive) | 1 (inactive) | 1.06 (inactive)
16 | O=P1(N(CCCl)CCCl)NCCCO1 (configuration not stated) [Cyclophosphamide] | 0.997 | 1.02 | 0.997 | 1.11 | 1.03 (inactive) | 0.997 (inactive) | 1.02 (inactive) | 1.01 (inactive) | 1.01 (inactive) | 1.02 (inactive) | 0.999 (inactive) | 1.03 (inactive)
